These results are taken from PubChem BioAssay AID651640 (Broad Institute, 2012).

Molecules are shown by their SMILES. Where “and” joins values, the source holds several entries; their conditions need not be identical. Equal entries are not always repeated. Screen size: about 350,000 compounds; about 6,000 (1.7%) were called active. About 5% were inconclusive and are not listed. No stated cut-off is given here; in the data, active means CPE inhibition above about 20% (passing the limit was not always enough); inconclusive means no clear call, values can overlap the other calls; tested in BHK-21 cells. For the sample, actives were picked, then their nearest neighbours and some compounds at random. Some compounds were tested as several samples or in several runs, with calls that do not always agree.

The test is described as follows: protection of cells from dengue 2 killing – plate reader, single concentration, primary screen (AID 651640).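 Further: 0% = median of neutral control wells and 100% = median of positive control wells.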 Conditions: DENV2-infected cells, cytopathic effect rescue, at 9.99 µM, stronger effect = higher value.
In the case of `C[C@H](CO)N1C[C@H](C)[C@@H](CN(C)CC2CC2)Oc2ccc(NC(=O)Nc3ccccc3)cc2CC1=O`, the CPE inhibition was 7.45% (inactive).
To `COc1ccc(-c2ccc(C3[C@@H]4CN(S(=O)(=O)c5cn(C)cn5)C[C@H]3N4)cc2)cc1` (stereo not given in full) belongs 1.06% (inactive); to `C[C@@H](O)C#Cc1ccc([C@@H]2[C@H]3CN(C(=O)c4ccc5c(c4)OCO5)CCCCN3[C@H]2CO)cc1`, 2.09% (inactive); to `O=C(NC1CCCCC1)C1CC(=O)N(CCc2ccccc2)C1` (stereo not given), -1.18% (inactive).
For `CCCNC(=O)N1CC2(C1)[C@H](c1ccccc1)[C@@H](CO)N2C(=O)C1CC1`, the CPE inhibition is 16.7% (inactive).
For `CO[C@@H]1CN(C)C(=O)c2cc(NS(C)(=O)=O)ccc2OC[C@@H](C)N(C(=O)C2CCC2)C[C@@H]1C`, the CPE inhibition is 23.4% (active).
As for `CCOc1ncccc1C(=O)Nc1ccc(S(=O)(=O)Nc2nc(C)cc(C)n2)cc1`, the CPE inhibition was -5.45% (inactive).
Take `O=C(C[C@H]1CC[C@@H]2[C@H](COC[C@H](O)CN2S(=O)(=O)c2ccc(Cl)cc2)O1)N[C@@H]1CCN(Cc2ccccc2)C1`: the CPE inhibition is -1.97% (inactive).
On to `Cc1ccc(S(=O)(=O)N(C)C[C@@H]2Oc3ccc(NC(=O)c4ccncc4)cc3CC(=O)N([C@H](C)CO)C[C@H]2C)cc1`, for which the CPE inhibition is 20.7% (active).
To `C[C@@H]1CCCCO[C@@H](CN(C)C(=O)C2CCCCC2)[C@H](C)CN([C@H](C)CO)C(=O)c2cc(NC(=O)CCC(F)(F)F)ccc2O1` belongs 74.2% (active); to `CCCNC(=O)N1C[C@@H](O)COC[C@@H]2O[C@H](CC(=O)N3CCN(C)CC3)CC[C@H]21`, 0.94% (inactive); to `CO[C@@H]1CN(C)C(=O)c2ccc(NC(=O)C3CC3)cc2OC[C@@H](C)N(CC2CCOCC2)C[C@H]1C`, 0.64% (inactive).
For the molecule `C[C@H]1CN([C@@H](C)CO)C(=O)c2cccc(NC(=O)Nc3ccc(C(F)(F)F)cc3)c2O[C@H]1CN(C)CC1CCCCC1`, the CPE inhibition was -8.84% (inactive).
To `C[C@H](CO)N1C[C@H](C)[C@H](CN(C)C)Oc2cc(C#Cc3ccccc3F)ccc2S1(=O)=O` belongs -8.31% (inactive); to `COc1ccc2c(C)c(CCC(=O)NC3CC3)c(=O)oc2c1C`, 63.2% (active); to `C[C@@H]1CN([C@H](C)CO)C(=O)c2cc(C#CC3CCCC3)cnc2O[C@@H]1CN(C)C(=O)C1CCC1`, 0.319% (inactive).
Then `C[C@H]1CN([C@@H](C)CO)C(=O)Cc2cc(NC(=O)Cc3ccccc3)ccc2O[C@@H]1CN(C)Cc1ccc(Cl)c(Cl)c1`, with 11.1% (inactive).
Then `Cc1noc(C)c1NC(=O)N(C)C[C@@H]1Oc2cc(Br)ccc2S(=O)(=O)N([C@@H](C)CO)C[C@H]1C`, with 21.5% (active) and 2.3% (inactive).
As for `COc1ccc(S(=O)(=O)Nc2ccc3c(c2)CC(=O)N([C@H](C)CO)C[C@@H](C)[C@H](CN(C)S(=O)(=O)c2c(C)noc2C)O3)cc1`, the CPE inhibition is -6.33% (inactive).
To `C=CCOc1ccccc1CNn1c(C)n[nH]c1=S` belongs 25.4% (active); to `CO[C@H]1CN(C)C(=O)c2cc(NS(=O)(=O)c3ccc(C)cc3)ccc2OC[C@H](C)NC[C@H]1C`, -0.879% (inactive); to `OC[C@H]1[C@@H](c2ccc(C#Cc3ccccc3F)cc2)[C@H]2CN(CC3CCOCC3)CCCCN21`, -16.8% (inactive).
Then `NC(=O)c1ccc(Nc2ccc3nonc3c2[N+](=O)[O-])cc1`, with -0.407% (inactive); and `Cc1noc(C)c1S(=O)(=O)N(C)C[C@@H]1OCCCC[C@H](C)Oc2ccc(NC(=O)Nc3ccc4c(c3)OCO4)cc2C(=O)N([C@H](C)CO)C[C@H]1C`, with 27.1% (active); and `CN1CCN(CC(=O)Nc2cccc([N+](=O)[O-])c2)CC1`, with -4.21% (inactive).
Then `COC(=O)[C@@H]1[C@@H](CO)[C@@H]2Cn3c(ccc(C4=CCCC4)c3=O)[C@@H]2N1Cc1cncnc1`, with -0.488% (inactive); and `CO[C@H]1CN(C)C(=O)c2ccc(NC(=O)c3cccc(F)c3)cc2OC[C@H](C)N(CC2CC2)C[C@@H]1C`, with -4.07% (inactive).
As to `COc1ccc2c3c(n(C)c2c1)[C@@H](CO)N(CC1CC1)CC31CN(C(=O)Nc2c(C)noc2C)C1`, the CPE inhibition is 7.58% (inactive).
To `CC(C)C1C(=O)N(Cc2cn(CCC3OCCO3)nn2)CCS(=O)(=O)N1Cc1ccc(-c2ccccc2C(F)(F)F)cc1` (stereo not given) belongs -6.47% (inactive); to `C[C@@H]1CCCCO[C@@H](CN(C)S(=O)(=O)c2cn(C)cn2)[C@@H](C)CN([C@@H](C)CO)C(=O)c2cc(NC(=O)NC3CCCCC3)ccc2O1`, 7.41% (inactive); to `CCc1ccc(OC(C)C(=O)Nc2ccc(S(=O)(=O)Nc3cc(C)on3)cc2)cc1` (stereo not given), 2.4% (inactive).
As for `COc1ccc(-c2sc3ccccc3c2-c2ccc(OCCN3CCOCC3)cc2)cc1`, the CPE inhibition was 9.44% (inactive).
Then `Cc1ccccc1OCCC(=O)OCC(=O)NCCc1ccc(S(N)(=O)=O)cc1`, with 47.5% (active); and `O=C(C[C@H]1C=C[C@@H](NC(=O)Nc2cc(F)ccc2F)[C@@H](CO)O1)NCc1ccc2c(c1)OCO2`, with 3.1% (inactive); and `C[C@@H]1CN([C@@H](C)CO)C(=O)c2cc(NC(=O)CCN3CCOCC3)ccc2O[C@H]1CN(C)C(=O)NC1CCCCC1`, with -3.33% (inactive).
Turning to `C[C@H](CO)N1C[C@H](C)[C@@H](CN(C)C(=O)Nc2cccc3ccccc23)Oc2c(NS(=O)(=O)c3ccccc3)cccc2C1=O`, the CPE inhibition is 74.2% (active).
Take `C[C@H](CO)N1C[C@H](C)[C@H](CN(C)Cc2ccncc2)Oc2ccc(N(C)C)cc2C1=O`: the CPE inhibition is 24.8% (active).
Take `CN1C(=O)c2cc(NC(=O)C3CC3)ccc2OC[C@@H]2O[C@@H](CC(=O)NCC3CCCCC3)CC[C@@H]21`: the CPE inhibition is -7.29% (inactive).
Then `CCNc1ccc(C(=O)OCC(=O)N2c3ccccc3NC(=O)C2(C)C)cc1[N+](=O)[O-]`, with -0.27% (inactive); and `C[C@@H]1CN([C@@H](C)CO)C(=O)c2cc(NC(=O)NC3CCCCC3)ccc2O[C@@H](C)CCCCO[C@H]1CN(C)Cc1ccccc1`, with 1.48% (inactive); and `C[C@H](O)C#Cc1ccc([C@@H]2[C@@H](CO)N3CCCCN(C(=O)c4ccc(F)cc4)C[C@H]23)cc1`, with 4.05% (inactive).
With `N#C[C@@H]1[C@@H](c2ccc(-c3ccccc3F)cc2)[C@@H](CO)N1C(=O)c1ccccn1`, the CPE inhibition was -0.879% (inactive).
To `COC(=O)C[C@H]1CC[C@H]2[C@@H](COc3ccc(NC(=O)C4CC4)cc3C(=O)N2C)O1` belongs -4.57% (inactive); to `C[C@@H]1CN([C@@H](C)CO)C(=O)c2cccc(NC(=O)CCCCCC(=O)Nc3ccccc3N)c2O[C@H]1CN(C)C(=O)Nc1cccc2ccccc12`, 20.8% (active).
Turning to `Cc1ccc(S(=O)(=O)N2[C@@H](c3ccccc3F)C(C(=O)O)=CC[C@H]2c2ccc(Cl)cc2)cc1`, the CPE inhibition was -10.7% (inactive).
Regarding `COc1cccc(S(=O)(=O)N[C@H]2C=C[C@@H](CC(=O)NCc3ccc(F)cc3)O[C@@H]2CO)c1`, the CPE inhibition was 3.36% (inactive).
Take `C[C@@H]1CN([C@@H](C)CO)C(=O)c2cc(NC(=O)Nc3ccc(C(F)(F)F)cc3)ccc2O[C@@H](C)CCCCO[C@@H]1CN(C)C(=O)Nc1cccc2ccccc12`: the CPE inhibition is -5.51% (inactive).
To `C[C@H]1CN([C@@H](C)CO)C(=O)c2cc(C#CCN(C)C)cnc2O[C@H]1CN(C)C(=O)Cc1ccccc1` belongs -2.97% (inactive); to `COc1ccc(-c2cn(CC[C@@H]3CC[C@@H](NC(=O)CCN4CCCCC4)[C@@H](CO)O3)nn2)cc1`, -1.31% (inactive); to `CC(C)CC#Cc1ccc([C@H]2[C@@H](CO)N3C(=O)CN(C(=O)CN4CCOCC4)C[C@H]23)cc1`, -8.34% (inactive).
Turning to `C[C@H](CO)N1C[C@H](C)[C@@H](CN(C)Cc2ccc(Cl)c(Cl)c2)Oc2ccc(NC(=O)Nc3ccc(C(F)(F)F)cc3)cc2CC1=O`, the CPE inhibition is -2.55% (inactive).
With `CO[C@H]1CN(C)C(=O)c2ccc(NC(=O)c3cc(C)on3)cc2OC[C@@H](C)NC[C@@H]1C`, the CPE inhibition is -4.45% (inactive).
As to `Cc1ccc(S(=O)(=O)NCC[C@H]2CC[C@@H](NS(=O)(=O)c3ccccc3Cl)[C@H](CO)O2)cc1`, the CPE inhibition was -7.15% (inactive).
`CC(C)NC(=O)Nc1ccc2c(c1)C(=O)N([C@H](C)CO)C[C@@H](C)[C@@H](CN(C)C(=O)c1ccncc1)OCCCC[C@H](C)O2`: the CPE inhibition is -1.8% (inactive).
Then `CCCC#Cc1ccc([C@H]2[C@@H](CO)N(C(=O)C3CC3)[C@H]2C#N)cc1`, with 39.4% (active); and `COc1cccc(S(=O)(=O)N2CCCCN3[C@H](CO)[C@H](c4ccc(C#CC5CC5)cc4)[C@H]3C2)c1`, with -34.9% (inactive); and `C[C@@H]1CCCCO[C@@H](CN(C)S(C)(=O)=O)[C@@H](C)CN([C@@H](C)CO)C(=O)c2cc(NS(=O)(=O)c3ccc(Cl)cc3)ccc2O1`, with -9.73% (inactive).
Then `C[C@@H]1CN([C@H](C)CO)C(=O)c2cc(NS(=O)(=O)c3ccc(F)cc3)ccc2O[C@H]1CN(C)Cc1ccncc1`, with -0.549% (inactive).
To `COCC(=O)N(C)C[C@H]1Oc2ncc(-c3ccc(C)cc3)cc2C(=O)N([C@@H](C)CO)C[C@@H]1C` belongs 14.3% (inactive); to `CCOC(=O)C1(Cc2ccccc2C)CCCN(C(=O)CCc2c(C)noc2C)C1` (stereo not given), 49.6% (active); to `O=C(NCCCN1CCCCC1)C1CC(=O)N(CCc2ccccc2)C1` (stereo not given), 4.06% (inactive).
`CC1(C(=O)NCc2ccco2)Cc2c(-c3ccc4c(c3)OCO4)ccnc2O1` (stereo not given): the CPE inhibition is 7.65% (inactive).
To `COc1ccc(OC)c(NC(=O)N[C@H](Cc2ccccc2)C(=O)NN)c1` belongs -9.79% (inactive).
Consider `COCC#Cc1cnc2c(c1)C(=O)N([C@@H](C)CO)C[C@H](C)[C@@H](CN(C)Cc1ccccc1)O2`, for which the CPE inhibition is 7.93% (inactive).
Then `COc1ccccc1CC1(C)C(=O)Nc2ccc(OC(F)(F)F)cc21` (stereo not given), with 0.818% (inactive); and `C[C@@H]1CN([C@H](C)CO)C(=O)c2cccc(NC(=O)C3CC3)c2O[C@@H]1CN(C)C(=O)Nc1ccccc1`, with 8.03% (inactive).
For `CC(C)(O)C#Cc1ccc([C@H]2[C@@H](CO)N3CCCCN(C(=O)c4ccncc4)C[C@H]23)cc1`, the CPE inhibition was 0.094% (inactive).
In the case of `Cc1ccccc1C(=O)O`, the CPE inhibition was 0.715% (inactive).
`C[C@@H]1CN([C@@H](C)CO)C(=O)c2cc(NC(=O)Nc3cccc4ccccc34)ccc2O[C@@H]1CN(C)C(=O)NC1CCCCC1`: the CPE inhibition is -3.76% (inactive).
As to `COc1ccc(S(=O)(=O)N(C)C[C@@H]2Oc3ccc(NC(=O)Nc4c(C)noc4C)cc3C(=O)N([C@H](C)CO)C[C@@H]2C)cc1`, the CPE inhibition is -4.21% (inactive) and 6.91% (inactive).
